# Data reported in PubChem BioAssay AID687028 (Broad Institute, 2013).
# The campaign covered roughly 1,400 compounds. About 55 (4%) were called active. How the calls were made is not given here. The list is a sample of the results. Measured potencies and affinities stand elsewhere.
# Assay: viability loss in A549 cells – cell-based, plate reader, cherry-pick samples, cytotoxicity control, dose response (AID 687028);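 further: cells incubated with compound for three days before reading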
# Conditions: series mostly up to 19.5 µM; activity change, negative = toxicity: at the top concentration
row,Structure (SMILES),"activity change, negative = toxicity"
1,COc1ccc(-c2cnc3c(NC(C)=O)cc(-c4ccccc4OC)cn23)cc1OC,-5.73% (inactive)
2,O=C(OCc1ccccc1)N1CCC2CC1c1ccc(-c3ccc4c(c3)OCO4)cc12 (stereo unspecified),-3.39% (inactive)
3,Cc1cc(F)ccc1S(=O)(=O)Nc1ncnc2scc(-c3ccc(F)cc3)c12,1.95% (inactive)
4,C[C@@H]1CN([C@@H](C)CO)C(=O)c2cc(NC(=O)Nc3ccc(C(F)(F)F)cc3)ccc2O[C@@H]1CN(C)C(=O)NC1CCCCC1,-5.36% [at 21 µM] (inactive)
5,CC1(C(=O)NCc2ccccc2)CN(S(C)(=O)=O)CC(=O)N1CCc1ccccc1F (stereo unspecified),3.86% (inactive)
6,COc1ccccc1S(=O)(=O)N(C)C[C@H]1Oc2cc(C#CCC(C)C)ccc2S(=O)(=O)N([C@@H](C)CO)C[C@@H]1C,-33% (inactive)
7,Cc1ccc2oc3c(c(=O)c2c1)C(c1cccc(Cl)c1)N(CCCN1CCOCC1)C3=O (stereo unspecified),-1.92% (inactive)
8,O=C(c1ccc2c(c1)OCO2)N1CCC(Cc2ccccc2)CC1,7.07% (inactive)
9,O=C(NCc1ccccn1)C(=O)NCC1OCCN1S(=O)(=O)c1ccc(Br)cc1 (stereo unspecified),8.48% (inactive)
10,CC1(NC(=O)c2cc(Cl)nc3ccccc23)CCS(=O)(=O)C1 (stereo unspecified),-2.91% (inactive)
11,COc1ccc(Cl)cc1N1C(=O)CC(N2CCN(S(=O)(=O)c3ccccc3F)CC2)C1=O (stereo unspecified),1.09% (inactive)
12,CN(C)c1ccc(-c2cc3ccccc3c(=O)o2)cc1,1.1% (inactive)
13,Cc1ccc(C)c(C(Nc2ccccc2)c2ccc3ccc(C)nc3c2O)c1 (stereo unspecified),-0.272% (inactive)
14,CCOC(=O)Cc1sc(N)nc1C,0.064% (inactive)
15,O=C(Nc1cccc(Cl)c1)c1ccccc1,-3.71% (inactive)
16,CCCCCNC(=O)c1[nH]c(C(F)(F)F)nc1-c1ccccc1,6.01% (inactive)
17,COC(=O)c1ccc2nc(C3CCCCC3)c(Cc3ccccc3OC)n2c1,-1.25% (inactive)
18,CCCCNC(=O)c1ccc(NS(=O)(=O)c2ccc3[nH]c(=O)[nH]c3c2)cc1,0.722% (inactive)
19,CC(=O)Nc1cccc2ncccc12,-0.652% (inactive)
20,COc1cc(NC(C)=O)c2ncccc2c1Br,3.43% (inactive)
21,CCOc1cc(CNCCN2CCOCC2)ccc1OCc1ccccc1Cl,-1.76% (inactive)

row,Structure (SMILES),"activity change, negative = toxicity"
1,CC1=NCCN1CCNC(=O)Nc1ccc(C(C)(C)C)cc1,3.62% (inactive)
2,C[C@H](CO)N1C[C@H](C)[C@H](CN(C)C)Oc2ncc(C#CC3CC3)cc2C1=O,1.84% (inactive)
3,C/C=C/c1ccc([C@H]2[C@@H](CO)N3CCCCN(S(=O)(=O)c4ccccc4)C[C@@H]23)cc1,1.81% (inactive)
4,C[C@H](CO)N1C[C@H](C)[C@H](CN(C)C(=O)c2ccccc2)Oc2cc(C3=CCCCC3)ccc2S1(=O)=O,-2.34% (inactive)
5,Cc1ccc(S(=O)(=O)N(C)C[C@H]2Oc3ccc(NS(=O)(=O)c4ccc(F)cc4)cc3C(=O)N([C@H](C)CO)C[C@@H]2C)cc1,-2.45% [at 21 µM] (inactive)
6,Cc1cc(O)c(C(C)C)cc1NC(=O)c1ccccc1Cl,-1.25% (inactive)
7,Cc1ccc(OCCCCNC(C)c2ccccc2)c(C)c1 (stereo unspecified),2.38% (inactive)
8,Cc1ccc(NC(=O)C(=O)NCC2CCCN2S(=O)(=O)c2cccs2)cc1 (stereo unspecified),1.62% (inactive)
9,N#C[C@@H]1[C@H](c2ccc(C#Cc3ccccc3F)cc2)[C@@H](CO)N1C(=O)C1CC1,1.1% (inactive)
10,COc1ccc(C(C)(NC(C)=O)c2nc(-c3cccc(F)c3)cs2)cc1 (stereo unspecified),3.2% (inactive)
11,ClCCCc1cn(C[C@H]2CC[C@@H]([C@@H]3CC[C@H](Cn4cc(CCCCl)nn4)O3)O2)nn1,7.49% (inactive)
12,C[C@H]1CN([C@@H](C)CO)C(=O)c2cccc(NS(=O)(=O)c3ccccc3)c2O[C@@H]1CN(C)Cc1ccc(Cl)c(Cl)c1,-3.38% (inactive)
13,Cc1c(C(=O)OC(C)C)sc(N)c1C(=O)OC(C)C,1.5% (inactive)
14,O=C(NCCNC(=O)c1cc(F)cc(F)c1)c1cc(F)cc(F)c1,-3.56% (inactive)
15,O=C(NCc1ccccc1)C(c1ccncc1)n1c(=O)c(-c2ccccc2)nc2ccccc21 (stereo unspecified),4.91% (inactive)
16,CCCc1nc2ccccc2n1C(C)C(=O)NC(C)(C)C (stereo unspecified),3.89% (inactive)
17,COc1ccc2c3c([nH]c2c1)[C@@H](CO)N(C(=O)C1CCOCC1)CC31CN(C)C1,-1.01% (inactive)
18,CN(C)C(=O)c1cccc(-c2ccc3c(c2)[C@@H]2[C@@H](CCN2C(=O)Cc2ccncc2)[C@@H](CO)N3)c1,6.17% (inactive)
19,COc1ccc(CC(=O)Nc2ccc(C)c(S(=O)(=O)N3CCCCCC3)c2)cc1,-1.27% (inactive)
20,COc1ccc(C)cc1NC(=O)C1CCN(S(=O)(=O)c2cccc3cccnc23)CC1,7.52% (inactive)
21,O=c1c2cc(Br)ccc2[nH]c(=S)n1Cc1ccccn1,-1.61% (inactive)

row,Structure (SMILES),"activity change, negative = toxicity"
1,CCc1c(C(=O)Nc2cc(C(=O)OC)ccc2C)csc1C,4.93% (inactive)
2,CC(=O)Nc1cccc(OCCCNC(=O)c2ccc(C(C)(C)C)cc2)c1,-4.38% (inactive)
3,CC(C)(C)c1ccc(C(=O)Nc2ccc3c(c2)C(=O)NC3=O)cc1,12.8% (inactive)
4,CN(C)CC(=O)Nc1ccc2c(c1)[C@@H]1C[C@@H](CC(=O)NC3CCCCC3)O[C@H](CO)[C@@H]1O2,-0.282% (inactive)
5,CC(Oc1ccccc1Cl)C(=O)N1CCOCC1 (stereo unspecified),1.54% (inactive)
6,COc1cccc(NC(=O)COc2cccc3c2CCNC3=O)c1,2.81% (inactive)
7,Cc1ccc(C)c(NS(=O)(=O)c2cc(C(=O)NCc3ccncc3)ccc2C)c1,4.78% (inactive)
8,Cc1ccc(NC(=O)C2CCN(S(C)(=O)=O)CC2)cc1Cl,0.073% (inactive)
9,COc1ccc(NC(=O)N2C[C@@H](O)COC[C@@H]3O[C@H](CC(=O)NC4Cc5ccccc5C4)CC[C@H]32)cc1,0.889% (inactive)
10,O=C(NCCN1CCC(n2c(=O)[nH]c3ccccc32)CC1)c1ccccc1,3.87% (inactive)
11,CCOC(=O)[C@]12CCCC=C1N(Cc1ccccc1)C(=O)[C@H](CC(=O)NCc1cccs1)C2,5.87% (inactive)
12,CCCCNC(=O)C[C@@H]1C[C@@]2(C(=O)OC)CCCCC=C2N(CCC2=CCCCC2)C1=O,-3.84% (inactive)
13,COC(=O)[C@]12CCCCC=C1N(Cc1cccc3ccccc13)C(=O)[C@H](CC(=O)NCCC(C)C)C2,3.24% (inactive)
14,CCOC(=O)[C@]12CCC=C1N(Cc1cccc3ccccc13)C(=O)[C@H](CC(=O)N1CCCC1)C2,4.62% (inactive)
15,O=C(c1ccc(F)cc1)N1CCC(C(=O)N2CCCc3ccccc32)CC1,1.63% (inactive)
16,COc1ccccc1CN1[C@H](CO)[C@@H](c2ccccc2)C12CN(C(=O)c1ccccn1)C2,-3.67% (inactive)
17,CCc1cccc(OCCN2CCCC2)c1,6.55% (inactive)
18,CC1CCN(CCOc2ccc(OCc3ccccc3)cc2)CC1,5.09% (inactive)
19,CC(OC(=O)c1ccc2c(=O)n3c(nc2c1)CCC3)C(=O)NC1CCCCC1C (stereo unspecified),0.101% (inactive)
